# 12-LOX inh: inhibitors of human 12S-lipoxygenase ALOX12 | Potency, µM (titrated, usually from 108 µM), most hits filed as inhibitors | P18054 | actives 1.1% (n = 580,000) | purified 12hLO, xylenol orange hydroperoxide absorbance | AID 1671190
#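 Purified human 12hLO (150 nM final) in 25 mM Hepes, 0.01% Triton X-100, pH 7.0 was preincubated 15 min at room temperature with compound. Then 40 uM arachidonic acid was added, 30 min. Hydroperoxide was read by Fe-XO absorbance ratio 573/405 nm.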
# HP1b chromo inh: inhibitors of HP1-beta chromodomain binding to methylated histone tails. AlphaScreen HP1-beta / biotin-H3K9me3 peptide binding. Potency, µM (series often up to 114 µM), usual class: inhibitors. actives 0.56% (n = 390,000); also: nearly all actives have a fitted effect of over 70% in size
# Target sequence (P83916 whole entry, looked up): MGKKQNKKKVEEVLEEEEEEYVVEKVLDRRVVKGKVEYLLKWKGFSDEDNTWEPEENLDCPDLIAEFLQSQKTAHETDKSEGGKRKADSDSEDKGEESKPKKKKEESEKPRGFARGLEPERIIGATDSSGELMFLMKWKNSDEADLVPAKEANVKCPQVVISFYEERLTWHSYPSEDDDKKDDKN
#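 AlphaScreen: HP1-beta (50 nM) preformed 30 min with biotin-H3(1-18)K9me3 peptide (50 nM) in PBS pH 7.4, 0.01% Tween-20. Compound added for 30 min at RT, then streptavidin donor/nickel chelate acceptor beads (10 ug/mL) for 30 min.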
# JMJD2A Tudor inh: blocks the human JMJD2A Tudor domain; O75164; AlphaScreen JMJD2A-Tudor / H3K4me3 peptide binding; Potency, µM (top dose mostly 114 µM), actives largely listed as inhibitors; actives 4.4% (n = 390,000); AID 504339; also: nearly all actives have a fitted effect of over 50% in size
# G9a block: inhibitors of human histone lysine methyltransferase G9a; G9a H3K9 monomethylation, AlphaScreen, 2 h; Q96KQ7; Potency, µM (top dose mostly 102 µM), hits mostly inhibitors; actives 8.8% (n = 350,000); AID 504332; also: nearly all actives have a fitted effect of over 75% in size
# Target sequence (Q96KQ7 913-1193 limits assumed): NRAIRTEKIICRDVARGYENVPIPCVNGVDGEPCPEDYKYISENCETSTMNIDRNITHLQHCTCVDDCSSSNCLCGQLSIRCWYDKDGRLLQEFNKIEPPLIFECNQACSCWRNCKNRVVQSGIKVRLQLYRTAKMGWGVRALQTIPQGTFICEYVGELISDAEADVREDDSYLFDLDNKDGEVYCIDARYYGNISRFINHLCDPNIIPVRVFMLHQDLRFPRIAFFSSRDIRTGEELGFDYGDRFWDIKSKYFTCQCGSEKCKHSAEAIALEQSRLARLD
#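 AlphaScreen read-out: biotin-H3K9 peptide (500 nM) methylation by 20 nM enzyme with 20 uM SAM, 2 h at room temperature after 15 min compound preincubation; anti-monomethyl H3K9 antibody plus donor/acceptor beads, 10 min dark.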
# BAZ2B block: BAZ2B (human) inhibition; Q9UIF8; AlphaScreen BAZ2B-H3K14Ac peptide displacement; Potency, µM (doses to about 114 µM), hits mostly inhibitors; actives 4.4% (n = 360,000); also: nearly all actives have a fitted effect of over 60% in size
#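 Compounds, titrated to a top concentration of 110 uM, were incubated 30 min at room temperature with preformed BAZ2B/acetyl-K14 H3 peptide complex (50 nM each). Proximity signal was measured by AlphaScreen after 20 min with beads.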
# PLK1 PBD block: inhibitors of human PLK1 polo-box domain binding; P53350; Plk1 PBD binding of FITC phosphopeptide, fluorescence polarization; Potency, µM, actives largely listed as inhibitors; actives 2.8% (n = 360,000); AID 720504; also: series mostly up to about 57 µM; nearly all actives have a fitted effect of over 65% in size
# Hits are given with their value; 0 = inactive; ? = inconclusive; - = no result shown; ! = not active in a repeat; [ ] = remark or other dose. Rows were chosen to be rich in hits. Some 9% of all compounds tested hit in one or more screens of this group. Calls follow the shape of the dose curve; as a rule, active = well fitted curve in the direction sought with a large enough effect; inconclusive = small, poorly fitted or top-dose-only effect, or another doubt; inactive = no such curve, though single readings can be large; an effect the other way counts as inactive or inconclusive.
SMILES,12-LOX inh,HP1b chromo inh,JMJD2A Tudor inh,G9a block,BAZ2B block,PLK1 PBD block
O=C(O)CCCCCN1C(=O)C(O)=C(C(=O)/C=C/c2ccccc2)C1c1cccc([N+](=O)[O-])c1 (configuration not stated),?,0,0,45µM,?,0
COc1ccc(-n2c(=S)[nH]c3cc(C(=O)NCCCN4CCOCC4)ccc3c2=O)cc1,0,0,0,28µM,0,0
CCN(CC)c1ccc(/C=C2\CCC(/C=C(\C#N)C(=O)Nc3ccccc3F)=C2N2CCOCC2)cc1,0,?,?,?,?,0
Cc1cc(C)nc(N2CCC(C(=O)NCCc3ccc(Cl)cc3)CC2)n1,0,0,0,0,0,0
CCOC(=O)CC1(NC(=O)c2cc(COc3ccc(F)c(F)c3)on2)CCCCC1,0,0,0,0,0,0
Cc1ccc(S(=O)(=O)N2CCC(N3CCC(C)CC3)CC2)cc1,?,?,1.6µM,25µM,?,0
OCC1OC(n2cnc3c(SCc4ccccc4)nc(NO)nc32)C(O)C1O (configuration not stated),?,-,-,-,-,0
CC(C)(C)c1n[nH]c2c1CCCC2,0,0,89µM,0,0,27µM
COCCCn1cnc2oc3nc4ccccc4nc3c2c1=O,0,0,0,?,0,0
Cc1ccc(CNC(=O)N2CCC(N3CC4CC(C3)[C@H]3CCCC(=O)N3C4)CC2)cc1 (some centres not stated),0,-,-,-,-,-
CC(=O)c1ccc(NC(=O)C2CCN(c3nnc(C)c4c(C)n(-c5ccccc5)nc34)CC2)cc1,0,0,?,0,?,-
C#Cc1ccc(CN2CCC(C(=O)Nc3ccc(Oc4ccccc4)nc3)CC2)cc1,0,0,0,0[0.501 µM],0,0
O=S(=O)(NCCO)c1ccc2c(c1)Cc1cc(S(=O)(=O)NCCO)ccc1-2,0,0,0,0,0,0
CC(C)(C)NC(=O)CSc1ncnc2c1nnn2Cc1ccccc1Cl,0,0,50µM,0,0,27µM
COc1ccccc1NC(=O)c1c(NCc2sccc2C)sc2c1CCCCC2,?,?,45µM,10µM,32µM,-
CCCn1c(Cn2ccnc2C)nc2cc(NC(=O)c3cc(OC)c(OC)c(OC)c3)ccc21,0,-,-,-,-,-
CC1=C(CC(=O)O)c2cc(F)ccc2/C1=C\c1ccc(S(C)=O)cc1 (configuration not stated),0,0,0,8.4µM!,0,?
CCCN1C(=O)S/C(=C\c2ccc(N3CCOCC3)cc2C)C1=O,-,-,-,0,?,-
CC(C)OCC(O)CN1CCNCC1 (configuration not stated),?,0,79µM,?,0,0
Cc1ccc(NC(=O)c2c(C)nn(-c3ccccc3)c2Cl)cc1,0,0,?,?,0,27µM
O=C1/C(=C\c2ccccn2)SC(=S)N1Nc1ncc(C(F)(F)F)cc1Cl,-,0,56µM,10µM,79µM,?
O=C(COc1coc(CN2CCCc3ccccc32)cc1=O)Nc1ccc([N+](=O)[O-])cc1,?,0,0,11µM,0,0
CCC1=NN2C(=N)/C(=C\c3ccc(SCc4ccco4)o3)C(=O)N=C2S1,?,0,?,7.1µM,50µM,?
COc1ccc(CCNCC(O)COc2c(C)cccc2C)cc1OC (configuration not stated),?,?,?,0,50µM,0
Cc1ccc(-c2cc(=O)[nH][nH]2)c(C)c1,0,0,0,0,0,0
SMILES,12-LOX inh,HP1b chromo inh,JMJD2A Tudor inh,G9a block,BAZ2B block,PLK1 PBD block
COc1ccc(NC(=O)CCS(=O)(=O)c2nc(-c3ccccc3)cc(C(F)(F)F)n2)cc1,0,-,-,-,-,-
C=C1C(=O)O[C@@H]2[C@@H]1CC/C(C)=C\CC[C@@]1(C)O[C@H]21,-,-,-,0[12.7 µM],-,-
CCc1ccc(-c2cc(C(=O)NCc3ccco3)c3ccccc3n2)cc1,14µM,-,-,-,-,-
N#Cc1nc(-c2ccccc2)oc1NCc1ccc2c(c1)OCO2,0,-,-,-,-,-
CCNC(=O)C1(C)CCN(Cc2ccccc2C#N)C1 (configuration not stated),0,-,-,-,-,0
COc1cc2ncnc(NCc3ccccc3)c2cc1OC,0,0,0[11.4 µM],70.8µM,0,0
O=C1CSc2nc3ccccc3n21,0,0,0,?,0,0
Cc1ccccc1Nc1nc(N)nc(COC(=O)c2c(C)noc2C)n1,0,0,0,-,-,0
NS(=O)(=O)c1ccc(NC(=O)COC(=O)CCc2nc3ccccc3c(=O)[nH]2)cc1,0,0,0,?,0,0
COc1ccc(OC)c(-c2nc3ccccc3nc2-c2ccccc2)c1,?,0,0,-,0,0
COc1ccc(NC(=O)Cn2c(=O)n(-c3cc(C)cc(C)c3)c(=O)c3oc4ccccc4c32)cc1OC,0,0,0,?,0,-
COCCOC(=O)c1[nH]c2c(c1C)C(=O)CC(c1ccco1)C2 (configuration not stated),?,50µM,45µM,50µM,50µM,?
Cn1c(O)c(N=Nc2ccc(F)cc2)c2ccccc21,18µM,?,0,25µM,0,0
Cc1ccccc1NC(=O)CN1C(=S)NC(C)(C)CC1C (configuration not stated),?,0,0,18µM,0,0
O=C(NCc1cccnc1)c1ccc(NC(=O)c2ccc(Br)cc2)cc1,?,0,0,45µM,0,0
S=C(Nc1ccc(Br)cc1)N1CCN(C2CCCCC2)CC1,0,0,0,0[12.7 µM],0,0
COc1cc(CNCc2ccccn2)ccc1OCC(N)=O,0,0,50µM,2.2µM,14µM,0
CCc1cc2c(cc3c(=O)n(CC(=O)NC(C)c4ccccc4)ncn32)s1 (configuration not stated),?,0,100µM,0,0,-
O=C(Nc1cccc(Cl)c1)O/N=C\c1ccncc1,0,0,0,0,0,9.5µM
COc1ccc(Cl)cc1NC(=O)CCCN1C(=O)CCC1=O,0,0,0,0,0,0
Cc1ccc(C(=O)Oc2ccc(C(=O)COC(=O)C3CC(=O)N(Cc4ccco4)C3)cc2)cc1 (configuration not stated),-,0,?,?,50µM,?
Cc1ccccc1NC(=S)Nc1ccc2[nH]c(=O)[nH]c2c1,?,0,0,50µM,0,?
CC(=O)Nc1sc2c(c1C(c1ccccc1)N1CCOCC1)CCCC2 (configuration not stated),0,0,0,0,0,0
Cc1[nH]c2ccccc2c1C1(O)C(=O)N(Cc2ccccc2)c2ccc(Cl)cc21 (configuration not stated),0,0,?,?,?,-
COc1ccc(C2CC(C(F)(F)F)n3nc(C(=O)Nc4ccc5c(c4)OCO5)cc3N2)cc1 (configuration not stated),0,0,0[11.4 µM],0,0,0
O=[N+]([O-])c1cccc(Cl)c1CSc1ccccn1,?,0,0,45µM,?,0

# From PubChem
